# This is part of a sample that, as a whole, favours compounds with a hit. Of some 83,000 tested, about 20% had one in any assay.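 Percent growth is the endpoint: 0 to 100 indicates growth inhibition (40 means 60% inhibition), 0 means no net growth, and negative values indicate cell death.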 Active and inactive are the calls of the source.
# Test system: NCI/ADR-RES ovarian
# Test: NCI-60 one-dose screen, 48 h (100 = growth as untreated, 0 = no growth, -100 = all killed)
# Conditions: 10 µM
# Procedure: Growth inhibition of the NCI/ADR-RES human […] tumor cell line is measured as a screen for anti-cancer activity. Cells are grown in 96 well plates and exposed to the test compound for 48 hours. Compounds are tested at a single concentration, which is 10^-5 M for most compounds. The reported endpoint is percent growth (GI% or GIPRCNT), where numbers from 0 - 100% represent growth inhibition, and numbers from -100% - 0 represent cell death. For example, a value of 40 represents 60% growth inhibition. A value of 0 means no net growth occurred over the course of the experiment. A value of -40 indicates 40% of cells at the beginning of the experiment died by the end of the experiment. A value of -100 means all cells are dead at the end of the experiment.
# NCI-60 Human Tumor Cell Lines Screen was performed using the standard one-dose NCI protocol, which is described in more detail at https://dtp.cancer.gov/discovery_development/nci-60/default.htm.
# Compounds with GIPRCNT values below 10 were considered active. Activity score was based on GIPRCNT using the following formula: […]
# Score is 0 for GIPRCNT values of 100 or above, 50 for GIPRCNT values of 0, and 100 for GIPRCNT values of -100.
row,Structure (SMILES),growth
1,CCn1c(SC/C(=N/O)c2ccccc2)nnc1-c1ccccc1,103% (inactive)
2,CS(=O)(=O)c1nccc(-c2c(-c3cccc(OCCN4CCOCC4)c3)nc3sccn23)n1,93.3% (inactive)
3,N=C1S/C(=C/c2ccc(-c3ccc4c(c3)C(=O)NC4=O)o2)C(=O)N1c1ccc(Br)cc1,50.5% (inactive)
4,CC[C@@H](C(=O)[C@H](C)[C@H](O)[C@@H](C)[C@H]1O[C@H]([C@@H](CC)C(=O)O)CC[C@H]1C)C1O[C@]2(C=C[C@@H](O)[C@]3(CC[C@@](C)([C@H]4CC[C@](O)(CC)[C@H](C)O4)O3)O2)[C@H](C)C[C@@H]1C (stereo not given in full),44% (inactive)
5,O=C(CCCCC(=O)Oc1c(Cl)cc(Cl)cc1[N+](=O)[O-])Oc1c(Cl)cc(Cl)cc1[N+](=O)[O-],102% (inactive)
6,COc1cc(/C=C/c2cc(/C=C/c3ccc(O)c(OC)c3)nc(N)n2)ccc1O,39.3% (inactive)
7,O=[N+]([O-])c1cc(Cl)cc(Cl)c1O,97.6% (inactive)
8,COc1cc(C2CC(c3ccccc3)=NN2C(C)=O)cc(OC)c1OC (stereo not given),11.1% (inactive)
9,O=C1/C(=C/c2cccc(F)c2)Cc2ccccc21,102% (inactive)
10,C=C1CCC2(C#N)[C@H]3[C@H](CC[C@@H]2C)[C@@H](C)C[C@@H](CC(C)(C)NC(=O)CN2CCC2=O)[C@H]13 (stereo not given in full),59.2% (inactive)
11,O=C(O)Cc1ccc(O)c(O)c1,111% (inactive)
12,O=c1oc2c(cc1-c1ccc(F)cc1)C(O)Oc1ccccc1-2 (stereo not given),54.5% (inactive)
13,COc1ccc(-c2nn(-c3cccc(Cl)c3)cc2-c2c(C#N)c(=O)n3[nH]c(-c4ccc(C)cc4)nc3c2C#N)cc1,51.2% (inactive)
14,CC1(C)N=C(N)N=C(N)N1c1cccc(C#N)c1,75% (inactive)
15,Nc1nc(N)c(N)c(Nc2ccc(CCO)cc2)n1,103% (inactive)
16,CN(C)CCCOc1ccc(OCCCN(C)C)c2c1C(=O)c1ccccc1C2=O,96.1% (inactive)
17,OCC1OC(n2cnc3c(NCc4ccco4)ncnc32)C(O)C1O (stereo not given),12.7% (inactive)
18,COc1ccc(C(=O)N/N=C/c2cc(C(F)(F)F)ccc2Cl)cc1,90.9% (inactive)
19,CCCc1cn(CC(=O)Nc2nc3ccccc3s2)nn1,107% (inactive)
20,O=C(Nc1ccccc1)Nc1ncnc2c1ncn2-c1ccccc1,66.1% (inactive)

row,Structure (SMILES),growth
1,COc1cc2c(cc1NC(=O)C(Cl)Cl)-c1ccc(NC(=O)C(Cl)Cl)cc1C2,-39.2% (active)
2,CCOC(=O)c1cc(C(=O)c2cc(OC)cc(OC)c2)n2ncc3ccccc3c12,19.1% (inactive)
3,Nc1cc(Br)c(-c2nn3c(CCC(=O)c4nc5ccccc5[nH]4)nnc3s2)c(Br)c1,97.3% (inactive)
4,O=C(CN(C1CCCCC1)C1CCCCC1)Nc1ccc(S(=O)(=O)c2ccc(NC(=O)CN(C3CCCCC3)C3CCCCC3)cc2)cc1,4.04% (active)
5,Nc1ccc(CC[C@H]2CCC/C=C/[C@@H]3C[C@H](O)C[C@H]3[C@H](O)/C=C/C(=O)O2)cc1,-0.671% (active)
6,CC(=O)Nc1cc2c(cc1Cl)Cc1cc(Cl)ccc1-2,97% (inactive)
7,COC(=O)C1OC1c1cc([N+](=O)[O-])ccc1OC (stereo not given),101% (inactive)
8,C[N+]1(CCCCC[N+]2(C)CCCC2)CCCC1,75% (inactive)
9,CC(C)(C)OC(=O)CC(S(=O)(=O)c1ccccc1)S(=O)(=O)c1ccccc1,107% (inactive)
10,O=C(CCc1nnc2sc(-c3cc(O)c(O)c(O)c3)nn12)c1nc2ccccc2[nH]1,94.2% (inactive)
11,c1ccc2c(c1)Cc1ccccc1N2CCN1CCCCC1,88.5% (inactive)
12,CN1C(=O)C2(Nc3cc(Cl)ccc3S2)c2cc(Cl)ccc21 (stereo not given),93.6% (inactive)
13,COc1cc2cc(Oc3ccc(NC(=O)Nc4ccc(Cl)c(C(F)(F)F)c4)cc3)c(C)nc2cc1OC,2.01% (active)
14,O=C(Nc1cc([N+](=O)[O-])c2[nH]c(=O)c3ccccc3c2c1)C(F)(F)F,76.9% (inactive)
15,Clc1ccc(/C=C2\CCCC3C2=Nc2ccccc2NC3c2ccc(Cl)cc2)cc1 (stereo not given),99.4% (inactive)
16,O=C1c2ccccc2C(=O)c2c1ccc1c(=O)n(-c3ccccc3C(F)(F)F)nnc21,-16.4% (active)
17,CCc1ccc(-c2ccc(-n3nc(C)c4c(N)nc(Cc5ccccc5)nc43)cc2)cc1,38.4% (inactive)
18,C#C[C@]1(O)CCC2C3CCc4cc(OC5CCCC5)ccc4C3CC[C@@]21C (stereo not given in full),87.6% (inactive)
19,CC(=O)COc1ccc(Cl)cc1Cl,111% (inactive)
20,COc1ccc(/C=C/c2nnc(/C=C/c3ccc(OC)c(OC)c3)o2)cc1OC,13.6% (inactive)
